Hit rate of the full screen: of about 5,500 compounds, about 2,000 (36%) were called active. Another 18% or so got no clear call; they are omitted. No stated cut-off is given here; in the data, active means normalized growth mostly below about 0.91 (no sharp cut-off); inconclusive means no clear call, values can overlap the other calls; inactive means mostly above about 0.92. The list shows a part of the results.
Test: chemical genetic growth profiling, strain panel (AID 1159580);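 further: tested at 20 µM; growth read once vehicle control cultures reached saturation at 30 °C; 1 = growth at the plate median or of vehicle wells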
Conditions: growth OD

Measured: normalized growth

CCCc1nc(C(C)(C)O)c(C(=O)OCc2oc(=O)oc2C)n1Cc1ccc(-c2ccccc2-c2nn[nH]n2)cc1
inactive: S. cerevisiae deletion strains, locus YKL009W, strain mrt4, stronger effect = lower value 0.957 | S. cerevisiae deletion strains, locus YKL068W, stronger effect = lower value 0.988 | S. cerevisiae deletion strains, locus YKL085W, strain MDH1 (second series), stronger effect = lower value 0.98 | S. cerevisiae deletion strains, locus YKL085W, strain MDH1, stronger effect = lower value 0.98 | S. cerevisiae deletion strains, locus YKL160W, strain elf1, stronger effect = lower value 0.994 | S. cerevisiae deletion strains, locus YKL190W, strain CNB1, stronger effect = lower value 1.01 | S. cerevisiae deletion strains, locus YKR001C, strain vps1, stronger effect = lower value 0.985 | S. cerevisiae deletion strains, locus YKR026C, strain gcn3, stronger effect = lower value 0.976 | S. cerevisiae deletion strains, locus YKR091W, strain srl3, stronger effect = lower value 0.981 | S. cerevisiae deletion strains, locus YLL001W, strain dnm1, stronger effect = lower value 0.972 | S. cerevisiae deletion strains, locus YLL026W, stronger effect = lower value 0.958 | S. cerevisiae deletion strains, locus YLL041C, strain sdh2, stronger effect = lower value 0.972 | S. cerevisiae deletion strains, locus YLR027C, strain aat2, stronger effect = lower value 0.984 | S. cerevisiae deletion strains, locus YLR039C, strain RIC1, stronger effect = lower value 0.981 | S. cerevisiae deletion strains, locus YLR058C, strain SHM2, stronger effect = lower value 0.988 | S. cerevisiae deletion strains, locus YLR102C, strain apc9, stronger effect = lower value 0.989 | S. cerevisiae deletion strains, locus YLR113W, strain HOG1, stronger effect = lower value 0.987 | S. cerevisiae deletion strains, locus YLR221C, strain rsa3, stronger effect = lower value 1.02 | S. cerevisiae deletion strains, locus YLR258W, strain gsy2, stronger effect = lower value 0.977 | S. cerevisiae deletion strains, locus YLR262C, strain YPT6 (second series), stronger effect = lower value 0.962 | S. cerevisiae deletion strains, locus YLR262C, strain YPT6, stronger effect = lower value 0.987 | S. cerevisiae deletion strains, locus YLR268W, strain sec22, stronger effect = lower value 0.971 | S. cerevisiae deletion strains, locus YLR320W, strain mms22, stronger effect = lower value 1.01 | S. cerevisiae deletion strains, locus YLR330W, strain CHS5, stronger effect = lower value 0.995 | S. cerevisiae deletion strains, locus YLR342W, strain FKS1 (second series), stronger effect = lower value 0.977 | S. cerevisiae deletion strains, locus YLR342W, strain FKS1, stronger effect = lower value 0.978 | S. cerevisiae deletion strains, locus YLR357W, strain rsc2, stronger effect = lower value 0.985 | S. cerevisiae deletion strains, locus YLR370C, strain arc18, stronger effect = lower value 0.947 | S. cerevisiae deletion strains, locus YLR371W, strain rom2, stronger effect = lower value 0.985 | S. cerevisiae deletion strains, locus YLR384C, strain iki3, stronger effect = lower value 0.977 | S. cerevisiae deletion strains, locus YLR418C, strain cdc73, stronger effect = lower value 0.952 | S. cerevisiae deletion strains, locus YML016C, strain PPZ1, stronger effect = lower value 0.993 | S. cerevisiae deletion strains, locus YML032C, strain rad52, stronger effect = lower value 0.993 | S. cerevisiae deletion strains, locus YML120C, strain ndi1, stronger effect = lower value 0.97 | S. cerevisiae deletion strains, locus YML124C, strain tub3, stronger effect = lower value 0.984 | S. cerevisiae deletion strains, locus YMR058W, strain fet3, stronger effect = lower value 0.965 | S. cerevisiae deletion strains, locus YMR078C, strain ctf18, stronger effect = lower value 0.99 | S. cerevisiae deletion strains, locus YMR125W, strain sto1, stronger effect = lower value 0.932 | S. cerevisiae deletion strains, locus YMR129W, stronger effect = lower value 0.97 | S. cerevisiae deletion strains, locus YMR205C, strain PFK2, stronger effect = lower value 0.976 | S. cerevisiae deletion strains, locus YMR223W, strain ubp8, stronger effect = lower value 0.995 | S. cerevisiae deletion strains, locus YMR231W, strain pep5, stronger effect = lower value 0.967 | S. cerevisiae deletion strains, locus YMR263W, strain SAP30, stronger effect = lower value 1.02 | S. cerevisiae deletion strains, locus YMR307W, strain GAS1, stronger effect = lower value 0.894 | S. cerevisiae deletion strains, locus YNL067W, strain RPL9B, stronger effect = lower value 1.03 | S. cerevisiae deletion strains, locus YNL071W, strain lat1, stronger effect = lower value 0.977 | S. cerevisiae deletion strains, locus YNL128W, strain TEP1, stronger effect = lower value 1.02 | S. cerevisiae deletion strains, locus YNL153C, strain GIM3, stronger effect = lower value 0.996 | S. cerevisiae deletion strains, locus YNL183C, strain NPR1, stronger effect = lower value 0.963 | S. cerevisiae deletion strains, locus YNL209W, strain ssb2, stronger effect = lower value 0.971 | S. cerevisiae deletion strains, locus YNL233W, strain BNI4, stronger effect = lower value 0.992 | S. cerevisiae deletion strains, locus YNL248C, strain rpa49, stronger effect = lower value 0.969 | S. cerevisiae deletion strains, locus YNL250W, strain rad50, stronger effect = lower value 0.992 | S. cerevisiae deletion strains, locus YNL271C, strain bni1, stronger effect = lower value 0.992 | S. cerevisiae deletion strains, locus YNL298W, strain CLA4, stronger effect = lower value 0.975 | S. cerevisiae deletion strains, locus YNL307C, strain MCK1, stronger effect = lower value 0.992 | S. cerevisiae deletion strains, locus YNL322C, strain KRE1 (second series), stronger effect = lower value 0.972 | S. cerevisiae deletion strains, locus YNL322C, strain KRE1, stronger effect = lower value 0.997 | S. cerevisiae deletion strains, locus YNR049C, strain mso1, stronger effect = lower value 0.968 | S. cerevisiae deletion strains, locus YNR052C, strain pop2, stronger effect = lower value 0.99 | S. cerevisiae deletion strains, locus YOL006C, strain TOP1, stronger effect = lower value 0.998 | S. cerevisiae deletion strains, locus YOL012C, strain htz1 1.03 | S. cerevisiae deletion strains, locus YOL147C, strain pex11, stronger effect = lower value 0.998 | S. cerevisiae deletion strains, locus YOR001W, strain rrp6, stronger effect = lower value 0.943 | S. cerevisiae deletion strains, locus YOR061W, strain CKA2, stronger effect = lower value 0.989 | S. cerevisiae deletion strains, locus YOR069W, strain VPS5, stronger effect = lower value 0.994 | S. cerevisiae deletion strains, locus YOR070C, strain gyp1, stronger effect = lower value 0.992 | S. cerevisiae deletion strains, locus YOR080W, strain dia2, stronger effect = lower value 0.964 | S. cerevisiae deletion strains, locus YOR083W, strain WHI5, stronger effect = lower value 0.993 | S. cerevisiae deletion strains, locus YOR106W, strain vam3, stronger effect = lower value 0.969 | S. cerevisiae deletion strains, locus YOR136W, strain idh2, stronger effect = lower value 0.986 | S. cerevisiae deletion strains, locus YOR144C, strain elg1, stronger effect = lower value 0.985 | S. cerevisiae deletion strains, locus YOR184W, strain ser1, stronger effect = lower value 0.995 | S. cerevisiae deletion strains, locus YOR231W, strain MKK1, stronger effect = lower value 0.958 | S. cerevisiae deletion strains, locus YOR265W, strain rbl2, stronger effect = lower value 0.979 | S. cerevisiae deletion strains, locus YOR270C, strain vph1, stronger effect = lower value 1.01 | S. cerevisiae deletion strains, locus YOR290C, strain snf2, stronger effect = lower value 0.983 | S. cerevisiae deletion strains, locus YOR316C, strain cot1, stronger effect = lower value 0.989 | S. cerevisiae deletion strains, locus YPL051W, strain arl3, stronger effect = lower value 0.988 | S. cerevisiae deletion strains, locus YPL055C, strain LGE1, stronger effect = lower value 0.993 | S. cerevisiae deletion strains, locus YPL078C, strain atp4, stronger effect = lower value 0.961 | S. cerevisiae deletion strains, locus YPL106C, strain sse1, stronger effect = lower value 0.894 | S. cerevisiae deletion strains, locus YPL240C, strain hsp82, stronger effect = lower value 0.974 | S. cerevisiae deletion strains, locus YPL241C, strain CIN2, stronger effect = lower value 0.999 | S. cerevisiae deletion strains, locus YPL256C, strain CLN2, stronger effect = lower value 0.95 | S. cerevisiae deletion strains, locus YPR119W, strain clb2, stronger effect = lower value 0.992 | S. cerevisiae deletion strains, locus YPR141C, strain kar3, stronger effect = lower value 0.99 | S. cerevisiae deletion strains, locus YPR163C, strain tif3, stronger effect = lower value 0.981 | S. cerevisiae deletion strains, locus YPR167C, strain met16, stronger effect = lower value 0.982 | S. cerevisiae deletion strains, strain wtn01, stronger effect = lower value 0.981 | S. cerevisiae strains, strain wild type, stronger effect = lower value 1.02

Source: PubChem BioAssay AID1159580 (chemical genetic matrix, 2015)
